# Giardia FBPA inh – Giardia lamblia aldolase inhibition; AID 2451; A8B2U2; 290,000 compounds, 0.71% hits; Potency, µM (series often up to 59.6 µM), for inactives: at the top dose activity, negative = inhibition, usual class: inhibitors; purified Giardia FBPA; note: potency is the fitted concentration of half-maximal effect; % is set by controls: 0 for no effect and ±100 for the full control effect; nearly all actives have a fitted effect of over 55% in size
# Target sequence (A8B2U2 whole entry, looked up): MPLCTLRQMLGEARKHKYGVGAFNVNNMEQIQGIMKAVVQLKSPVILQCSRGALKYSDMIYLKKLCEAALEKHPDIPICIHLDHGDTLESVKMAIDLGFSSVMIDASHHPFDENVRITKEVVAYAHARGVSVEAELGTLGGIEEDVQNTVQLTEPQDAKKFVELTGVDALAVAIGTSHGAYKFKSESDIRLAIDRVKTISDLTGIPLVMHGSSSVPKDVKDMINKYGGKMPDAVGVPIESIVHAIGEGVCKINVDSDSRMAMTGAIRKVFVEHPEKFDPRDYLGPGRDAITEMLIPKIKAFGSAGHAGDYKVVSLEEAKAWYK
#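 Giardia FBPA (40 nM reagent) was preincubated 10 min at RT with compound (up to 57.5 uM final), then substrate plus GAPDH/TPI/NAD/arsenate coupling system with diaphorase/resazurin was added; resorufin fluorescence (525/598 nm) was read after 20 min.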
# AmpC detergent – inhibitors of E. coli AmpC beta-lactamase with detergent. P00811. AmpC hydrolysis of nitrocefin, absorbance 480 nm, 0.01% Triton. Potency, µM (highest dose often 114 µM), for inactives: at the top dose activity change, negative = inhibition, most hits filed as inhibitors. 370,000 compounds, 0.041% hits. AID 485294;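 note: potency is the fitted concentration of half-maximal effect; 0% = no-compound wells and -100% = no-enzyme wells; nearly all actives have a fitted effect of over 25% in size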
# Target sequence (P00811 whole entry, looked up): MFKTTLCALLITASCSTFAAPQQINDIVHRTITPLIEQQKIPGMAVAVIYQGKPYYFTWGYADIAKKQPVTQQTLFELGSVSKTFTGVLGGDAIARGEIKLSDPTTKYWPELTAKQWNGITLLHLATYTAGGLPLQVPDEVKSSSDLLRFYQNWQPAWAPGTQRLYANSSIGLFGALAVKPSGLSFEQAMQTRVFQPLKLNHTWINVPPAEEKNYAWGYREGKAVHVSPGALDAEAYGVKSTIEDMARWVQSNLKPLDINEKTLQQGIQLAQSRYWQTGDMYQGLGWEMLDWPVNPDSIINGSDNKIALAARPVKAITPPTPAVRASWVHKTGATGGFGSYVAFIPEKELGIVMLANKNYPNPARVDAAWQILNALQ
#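 AmpC (5.3 nM in the dispensed reagent) in 20 mM phosphate pH 7.0 with 0.01% (detergent screen) or 0.0001% Triton X-100 was preincubated with compounds for 15 min at room temperature. Nitrocefin was then added from an 800 uM solution, and hydrolysis was followed at 480 nm.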
# SARS PLpro yeast – SARS-CoV PLP inhibition in yeast; S. cerevisiae expressing SARS-CoV PLpro, growth rescue; 330,000 compounds, 0.19% hits; AID 485353; Potency, µM (top dose mostly 32.9 µM), without a hit: at the top dose activity, positive = growth rescue, most hits filed as activators; calls by dose curve; note: potency is the fitted concentration of half-maximal effect; 0% is about no effect; nearly all actives have a fitted effect of over 55% in size
# AmpC no deterg – blocks E. coli AmpC beta-lactamase in detergent-free assay | P00811 | AmpC nitrocefin hydrolysis, absorbance 480 nm, 0.0001% Triton | Potency, µM (titrated, usually from 57.1 µM), for the others: at the highest dose activity change, negative = inhibition, hits mostly inhibitors | 330,000 compounds, 0.52% hits | AID 485341;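 note: potency is the fitted concentration of half-maximal effect; plate controls were no compound for no effect and no enzyme for full effect; nearly all actives have a fitted effect of over 20% in size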
#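 AmpC (5.3 nM in the dispensed reagent) in 20 mM phosphate pH 7.0 with 0.01% (detergent screen) or 0.0001% Triton X-100 was preincubated with compounds for 15 min at room temperature. Nitrocefin was then added from an 800 uM solution, and hydrolysis was followed at 480 nm.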
# NS1 function inh – inhibitors of influenza NS1 protein function; AID 2326; Potency, µM (series often up to 46.1 µM), for the others: at the highest dose activity, positive = more growth; 270,000 compounds, 0.4% hits; calls by dose curve; note: potency is the fitted concentration of half-maximal effect; actives are rising curves; nearly all actives have a fitted effect of over 50% in size
#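 Compounds were scored for reversing the slow growth caused by influenza A NS1 in S. cerevisiae, measured by optical density at 600 nm. Assay medium contained 2% galactose at pH 6.0; NS1-free yeast of the same strain were the positive control.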
# NS1 inh valid – influenza NS1 function inhibition validation; shares compounds with NS1 function inh; influenza NS1 function cell assay, 15-point titration; activity change, negative = inhibition, % at 32.9 µM; 1,400 tested, under 10 active; calls by dose curve; note: 0% is about no effect
# Flu PR8 replic – reduces influenza A/PR/8/34 replication in MDCK cells; shares compounds with NS1 function inh; MDCK infected influenza A/PR/8/34, virus titer TCID50; hits give low values; virus titer (log TCID50), log10 TCID50 at 5 µM; 95 compounds, 30% hits; call rule not given here
# Active calls of the source: *; u = inconclusive; x = no result given. An excerpt weighted towards active compounds, which were near 1.4% of everything screened. Unless noted, calls come from the whole dose curve; as a rule, active = well fitted curve in the direction sought with a large enough effect; inconclusive = small, poorly fitted or top-dose-only effect, or another doubt; inactive = no such curve, though single readings can be large; an effect the other way counts as inactive or inconclusive.
SMILES,Giardia FBPA inh,AmpC detergent,SARS PLpro yeast,AmpC no deterg,NS1 function inh,NS1 inh valid,others
CCC1CCCCN1C(=O)CSc1nnc(-c2ccc(Cl)cc2)o1 (stereo not given),3%,u,-2%,-20%,-3%,x,
O=C(Cc1ccsc1-c1ccccc1)NO,-23%,5%,2%,-17%,u,8,
COc1ccc(C(=O)N2CCC(n3nccc3NC(=O)C3CC3)CC2)c(OC)c1OC,-5%,-14%,3%,-5%,u,x,
O=C(CN(c1ccccc1)S(=O)(=O)c1ccccc1[N+](=O)[O-])NN=C1CCCCCCC1,-1%,4%,3%,-40%,1.3µM*,u,
CCOC(=O)c1sc(NC(=O)CSc2nnnn2-c2ccc(C)c(C)c2)nc1C,5%,-10%,-7%,-21%,2%,x,
CCCc1cc(=O)[nH]c(SCC(=O)CSc2nc(CCC)cc(=O)[nH]2)n1,u,u,3%,-19%,8.9µM*,30,
O=C(OCCN=C1NS(=O)(=O)c2ccccc21)c1cccnc1,0%,6%,10%,-14%,u,-4,
N#Cc1ccccc1NCc1ccccc1,-1%,u,3%,-22%,-2%,x,
O=C(c1ccc2c(c1)OCO2)[C@@H]1[C@@H]2C(=O)N(C3CCCCC3)C(=O)[C@@H]2C2c3ccccc3C=CN21 (stereo not given in full),u,-2%,-6%,11%,13µM*,9,Flu PR8 replic=7.7
CCS(=O)(=O)c1nnnn1-c1ccccc1S(C)(=O)=O,2%,1%,1%,-4%,14µM*,5,
O=C(NCc1ccc2[nH]c3c(c2c1)CCCC3)c1ccc(S(=O)(=O)N2CCCCC2)cc1,-2%,u,2%,-25%,5µM*,6,
Cc1nn(C2CCS(=O)(=O)C2)c(Cl)c1/C=C/C(=O)OCC(=O)Nc1ccccc1OC(F)F (stereo not given),-2%,-12%,-4%,-2%,-10%,x,
CCCCCCn1c(COc2ccccc2F)nnc1SCC(=O)c1c(N)n(C)c(=O)n(C)c1=O,6%,-10%,-12%,-3%,u,-4,
O=C(NNc1nc(-c2ccccc2)c2cc(Br)ccc2n1)c1ccc(S(=O)(=O)N2CCOCC2)cc1,11%,-13%,7%,61%,11µM*,34,
Nc1nc(-c2ccccc2)c(CC(=O)O)s1,x,x,x,x,3%,x,
O=C(Nc1cccc(S(=O)(=O)NC2=NCCCCC2)c1)c1cc(-c2ccc(Cl)cc2)nc2ccccc12,-9%,-6%,-5%,u,11µM*,24,
O=C(NC(=S)Nc1ccc(S(=O)(=O)NC2CCCCC2)cc1)c1cccs1,-4%,10%,u,-21%,14%,x,
CCOC(=O)C1=C(CCl)NC(=O)NC1c1ccc2c(c1)OCO2 (stereo not given),1%,u,25%,-18%,6%,x,
O=C(CN1C(=O)c2ccccc2C1=O)Nc1cccc(O)c1,-1%,-4%,8%,-7%,-5%,x,
Cc1ccc(-c2cc(C(=O)Nc3sc4c(c3C(=O)NCc3ccco3)CCC4)[nH]n2)c(O)c1,-2%,6%,-10%,-15%,u,3,
Cc1cc2c(N=NC(=O)C3CC3c3ccccc3)c(O)[nH]c2cc1Br (stereo not given),3%,-15%,17%,-24%,8%,x,
O=c1[nH]c(=O)n(-c2ccccc2F)c(O)c1C=NCCC1=CCCCC1,5%,0%,-5%,-18%,x,x,
CCn1c(CNC(=O)C2CCCCC2)cc2ccccc21,-7%,-3%,-5%,-7%,u,-7,
CCC(C)[C@H](NC(=O)C1CCC(CNC(=O)[C@@H]2CCCN2C(=O)OC(C)(C)C)CC1)C(=O)O (stereo not given in full),5%,u,0%,-2%,5%,x,
COc1ccc(Cl)cc1NC(=O)CNc1ccccc1N1CCOCC1,-1%,8%,-1%,-27%,x,x,
SMILES,Giardia FBPA inh,AmpC detergent,SARS PLpro yeast,AmpC no deterg,NS1 function inh,NS1 inh valid,others
COc1cc(/C=N/NC(=O)c2ccc(CSc3nc4ccccc4[nH]3)cc2)cc(OC)c1OC,16%,-3%,13%,48%,13µM*,u,Flu PR8 replic=8
CC(C)c1nc2n[nH]c(N)c2c2c1CSC(C)(C)C2,6%,1%,10%,-13%,5.6µM*,36,
CC1(OC(=O)CCc2ccccc2)C(=O)C=C2C=C3CCCN3C=C2C1=O (stereo not given),u,-2%,1%,39%,4%,x,
Cc1[nH]n(-c2cccc3ccccc23)c(=O)c1/C=N/c1sc2c(c1C#N)CCC2,0%,2%,7%,-25%,2.2µM*,-9,Flu PR8 replic=8.5
Cc1cc2cc(CN3C(=O)c4ccccc4C3=O)ccc2n1C,0%,-14%,9%,-31%,u,-15,
O=C(Cc1c[nH]c2ccccc12)Nc1nc2ccccc2[nH]1,-8%,-7%,0%,-29%,11µM*,-1,
CCC(=O)Nc1nc(C)c(-c2csc(Nc3cccc(C(=O)O)c3)n2)s1,u,-12%,-1%,-20%,x,x,
CCC[n+]1c2ccccc2cc2ccccc21,-26%,u,-2%,-22%,-44%,x,
CCOc1ccccc1NS(=O)(=O)c1cccc2nsnc12,u,u,-3%,-17%,3%,x,
COC1=C/C(=C/c2c(N)n3nc(CC(=O)N4CCCC4)sc3nc2=O)C=CC1=O,u,-2%,0%,-30%,15%,x,
O=C(Cn1cc2c(n1)CCCC2)NCCCN1CCN(C2CCCCC2)CC1,-2%,-5%,3%,5%,8.9µM*,8,
COC(=O)c1cccnc1-n1c(=O)c2cccnc2n(CC(=O)Nc2ccc(Br)cc2)c1=O,0%,-12%,-2%,79%,x,x,
COc1ccccc1C(=O)Nc1nnc(SCC(=O)NCC2CCCO2)s1 (stereo not given),x,-2%,1%,90%,1%,x,
O=C(CSc1nnc(-c2ccccc2)n1C1CCCCC1)Nc1ccc(S(=O)(=O)Nc2ccccn2)cc1,2%,0%,0%,33%,u,-9,
Cn1nnc(NC(=O)c2cccs2)n1,2%,2%,0%,-16%,x,x,
CCc1ccc(C2C(C#N)=C(N)SC(N)=C2C#N)cc1,-26%,-13%,-8%,8.9µM*,14%,x,
O=c1cc(-c2ccc(F)cc2)[nH][nH]1,-3%,-14%,23%,-39%,13µM*,20,
COc1cc(OC)cc(C(=O)NC(=S)Nc2ccc(Cl)c(C(=O)O)c2)c1,-18%,0%,3%,-21%,10%,x,
CCC(=O)Nc1sc2c(c1C#N)CCC2,1%,-10%,0%,-17%,x,x,
O=C(Nc1cccc(-c2nc3ccccc3[nH]2)c1)c1ccccc1F,x,10%,x,x,x,x,
Cc1cc(Cl)ccc1NC(=O)COC(=O)c1c(C)noc1C,x,1%,-3%,-15%,x,x,
COc1ccc2c(CNC3CCC(C)CC3)c(C(=O)O)n(Cc3ccc(F)cc3)c2c1 (stereo not given),x,3%,x,x,x,x,
